Results on eight compounds are retold here after PubChem BioAssay (NCI).

Some test systems named below: HCT-15 colon; HT29 colon; SNB-75 CNS; SNB-19 CNS; U251 CNS; PC-3 prostate; SK-MEL-5 melanoma; UACC-62 melanoma; LOX IMVI melanoma; SK-MEL-28 melanoma; SK-MEL-2 melanoma; EKVX NSCLC; SN12C renal; UO-31 renal; TK-10 renal; ACHN renal; CAKI-1 renal; A498 renal; CCRF-CEM leukemia; MOLT-4 leukemia.
Holding throughout (test): NCI-60 one-dose screen, 48 h (100 = growth as untreated, 0 = no growth, -100 = all killed)
Details in all cases: 10 µM unless noted

About 83,000 compounds went through this panel and 20% of them were active in at least one assay; those are over-represented in the sample as a whole.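 Results are percent growth after 48 hours of single-concentration exposure. 100 means growth as in untreated cells, lower positive values show inhibition; negative values down to -100 show cell death.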 Values without a mark were called inactive. Calls of active or inactive are those of the source. How the source made its calls: active means growth percent below 10; inactive means the rest.

On to `O=C(c1cccc(N2CCOCC2)n1)c1c[nH]c2ccccc12`, for which the growth was 95.7% with HCT-15 colon; 105% in the test on HT29 colon; 82% in the test with SNB-75 CNS; 99.4% in the test on SNB-19 CNS; 91.7% in the test on U251 CNS; 83.5% with PC-3 prostate. Also, the growth is 93.8% in the test on SK-MEL-5 melanoma; 82.8% in the test with UACC-62 melanoma; 93% with LOX IMVI melanoma; 98.6% with SK-MEL-28 melanoma; 103% in the test with SK-MEL-2 melanoma; 76.3% in the test on EKVX NSCLC. Besides, the growth is 89.9% in the test with SN12C renal; 66.9% in the test with UO-31 renal; 120% with TK-10 renal; 86.5% in the test on ACHN renal; 76% in the test with CAKI-1 renal; 85.2% in the test with A498 renal. Moreover, the growth with CCRF-CEM leukemia was 97.2%; in the test on MOLT-4 leukemia it was 100%.
For `O=S(O)c1cc(Cl)cc(Cl)c1OCc1ccccc1`, the growth with HCT-15 colon is 112%; in the test on HT29 colon, 104%; in the test with SNB-75 CNS it was 98.7%; with SNB-19 CNS, 102%; with U251 CNS it was 93.7%; in the test with PC-3 prostate, 84.5%. The growth was 96.3% in the test with SK-MEL-5 melanoma; 107% in the test on UACC-62 melanoma; 108% in the test on LOX IMVI melanoma; 105% with SK-MEL-28 melanoma; 105% in the test with SK-MEL-2 melanoma; 99.1% in the test with EKVX NSCLC. The growth with SN12C renal was 98.4%; with UO-31 renal, 90.3%; in the test on TK-10 renal, 101%; with ACHN renal, 110%; in the test with CAKI-1 renal, 99%; in the test with A498 renal, 80%. Moreover, the growth with CCRF-CEM leukemia is 102%; in the test on MOLT-4 leukemia, 101%.
Regarding `c1cc(OCCN2CCCCC2)ccc1CNc1ccc2nc(CCC3CCCCC3)[nH]c2c1`, the growth with HCT-15 colon is -13.9% (active); in the test on HT29 colon, 8.7% (active); in the test with SNB-75 CNS, 68.1%; in the test with SNB-19 CNS it was 62%; in the test on U251 CNS, -11.8% (active); in the test on PC-3 prostate, 44.9%. In addition, the growth with SK-MEL-5 melanoma is -99.4% (active); with UACC-62 melanoma it was 53.5%; with LOX IMVI melanoma, -82% (active); in the test on SK-MEL-28 melanoma, -86.6% (active); in the test with SK-MEL-2 melanoma it was -11.3% (active); in the test on EKVX NSCLC it was 75.8%. The growth in the test with SN12C renal was 64.4%; in the test on UO-31 renal, -30.4% (active); in the test with TK-10 renal, 80.1%; in the test on ACHN renal, 45.4%; in the test on CAKI-1 renal it was -28.5% (active); with A498 renal, 10.5%. The growth is 5.76% (active) with CCRF-CEM leukemia and 7.66% (active) with MOLT-4 leukemia.
For `O=C(/C=C/C12c3ccccc3C(c3ccccc31)C1C(=O)NC(=O)C12)c1ccco1` (stereo not given), the growth in the test with HCT-15 colon is 21.7%; in the test with HT29 colon, 13.1%; with SNB-75 CNS, -2.52% (active); in the test on SNB-19 CNS it was 30.9%; with U251 CNS, 15.9%; in the test with PC-3 prostate, 31.9%. Further, the growth with SK-MEL-5 melanoma was 46%; in the test on UACC-62 melanoma, 30.8%; with LOX IMVI melanoma, 16.1%; with SK-MEL-28 melanoma it was 44.3%; in the test with SK-MEL-2 melanoma, 7.24% (active); with EKVX NSCLC, 55.6%. Besides, the growth in the test on SN12C renal is 22.6%; in the test on UO-31 renal it was 42%; in the test on TK-10 renal it was 33.6%; in the test with ACHN renal, 45.6%; in the test with CAKI-1 renal, 48.1%; with A498 renal, 61.7%. Moreover, the growth with CCRF-CEM leukemia was -5.48% (active); with MOLT-4 leukemia, 6.25% (active).
As to `C=C1C(=O)O[C@H]2[C@H]1CC/C(COC(=O)C(=O)c1c[nH]c3ccc(Cl)cc13)=C\CC[C@@]1(C)O[C@@H]21`, the growth with HCT-15 colon was -58.4% (active); with HT29 colon, -52.7% (active); with SNB-75 CNS, -97% (active); in the test on SNB-19 CNS it was -71.6% (active); in the test with U251 CNS, -93.1% (active); in the test with PC-3 prostate, -74.4% (active). Besides, the growth in the test with SK-MEL-5 melanoma is -97.6% (active); in the test on UACC-62 melanoma it was -81.8% (active); in the test with LOX IMVI melanoma, -92.7% (active); in the test with SK-MEL-28 melanoma it was -72.4% (active); with SK-MEL-2 melanoma it was -58.9% (active); with EKVX NSCLC it was -73.6% (active). The growth with SN12C renal was -86.8% (active); with UO-31 renal, -94.4% (active); in the test with TK-10 renal, -96.4% (active); in the test with ACHN renal, -84.3% (active); in the test with CAKI-1 renal it was -87.5% (active); in the test with A498 renal, -87.4% (active). Also, the results for the growth in the test on CCRF-CEM leukemia and in the test with MOLT-4 leukemia were -41.3% (active) and -12.4% (active), respectively.
In the case of `N=C(N)c1ccc(OCCSCCOc2ccc(C(=N)N)cc2)cc1`, the growth was 85.1% in the test on HCT-15 colon; 85.4% with HT29 colon; 71.2% in the test on SNB-75 CNS; 56.7% in the test with SNB-19 CNS; 48% in the test on U251 CNS; 90.6% in the test on PC-3 prostate. The growth in the test with SK-MEL-5 melanoma was 41.4%; with UACC-62 melanoma, 67.4%; with LOX IMVI melanoma, 90.5%; in the test on SK-MEL-28 melanoma it was 92.2%; with SK-MEL-2 melanoma, 82.5%; in the test on EKVX NSCLC, 56.6%. Moreover, the growth in the test on SN12C renal was 37.4%; in the test with UO-31 renal, 70.7%; with TK-10 renal it was 60.8%; in the test on ACHN renal it was 74.3%; in the test on CAKI-1 renal it was 51.7%; in the test on A498 renal, 51.7%. In addition, the growth in the test with CCRF-CEM leukemia is 97.6%; in the test on MOLT-4 leukemia it was 93.4%.
Take `O=C(NCCCCCCNC(=O)OCc1ccc2c(Cl)cc(Cl)c(O)c2n1)OCc1ccc2c(Cl)cc(Cl)c(O)c2n1`: the growth with HCT-15 colon is -29.1% (active); in the test with HT29 colon, -75% (active); in the test with SNB-75 CNS, -96.2% (active); in the test with SNB-19 CNS, 51.4%; in the test on U251 CNS, -92.2% (active); in the test on PC-3 prostate it was -46.2% (active). Moreover, the growth with SK-MEL-5 melanoma is -95.5% (active); in the test with UACC-62 melanoma, -94.3% (active); in the test with LOX IMVI melanoma it was -88.7% (active); with SK-MEL-28 melanoma it was -89.8% (active); in the test with SK-MEL-2 melanoma, -62% (active); in the test with EKVX NSCLC, -69% (active). The growth was -93.4% (active) with SN12C renal; -100% (active) with UO-31 renal; -90.3% (active) in the test on TK-10 renal; -97.5% (active) with ACHN renal; -87.8% (active) with CAKI-1 renal; 34.9% in the test on A498 renal. Moreover, the growth in the test with CCRF-CEM leukemia is 2.24% (active); with MOLT-4 leukemia, -2.75% (active).
Take `COc1cc(/C=N/NC(=O)c2ccc(-n3cc(-c4ccccc4)nn3)cc2)cc(OC)c1OC`: the growth with HCT-15 colon was 76.2%; in the test with HT29 colon it was 47.8%; in the test with SNB-75 CNS, 71.6%; with SNB-19 CNS, 58.9%; in the test on U251 CNS it was 48.4%; with PC-3 prostate, 47.5%. Further, the growth in the test with SK-MEL-5 melanoma is 57.2%; in the test on UACC-62 melanoma, 9.86% (active); in the test on LOX IMVI melanoma, 36.3%; in the test with SK-MEL-28 melanoma it was 53.3%; in the test with SK-MEL-2 melanoma it was 98%; in the test on EKVX NSCLC, 91.1%. Besides, the growth in the test with SN12C renal was 80%; with UO-31 renal it was 88.2%; in the test on TK-10 renal, 99.2%; in the test on ACHN renal, 70.7%; in the test with CAKI-1 renal, 65.3%; in the test on A498 renal, 71.1%. In addition, the growth in the test with CCRF-CEM leukemia was 55.1%; in the test on MOLT-4 leukemia, 78.3%.
